Most compounds without a hit are left out; they make up all but 1.9% or so of the library.
Jurkat tox 60K – cytotoxicity toward Jurkat T cells, primary screen, cytotoxicity control, cell-based, Jurkat E6.1, 60K MLSMR library | actives 1.2% (n = 56,000) | Jurkat E6.1 viability, ATP luminescence, 48 h | inhibition, % at 4 µM;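 active = inhibition above the mean inhibition of all tested compounds plus 3 SD, cut at about 28% in these data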
Her2 expr inh – inhibitors of Her2 protein expression, primary screen, SKBR-3 cells, AlphaScreen, 66K library; Receptor tyrosine-protein kinase erbB-2 (Homo sapiens), P04626; SKBR-3 HER2 protein level, 18-24 h; active compounds read low; HER2 level % of control, % at 10 µM; actives 0.69% (n = 65,000);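 active = HER2 level under 5% of the carrier-only control; inconclusive = no clear call, values can overlap the other calls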;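 also: 100% = DMSO carrier and 0% = 500 nM PU-H71 HSP90 inhibitor; lower value means stronger loss of Her2 protein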
SK-BR-3 tox 24h – SK-BR-3 proliferation inhibitors, primary screen, cell-based, human, 24 h; SK-BR-3 viability, CellTiter-Glo ATP luminescence; active compounds read low; viability, % at 10 µM; actives 0.47% (n = 41,000); AID 847, 2007;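 active = viability at or below the median of all test compounds minus 3 SD, in both replicates if run twice, cut at about 45% in these data; inconclusive = duplicate replicates that disagree with each other; inactive = viability above that cutoff in every replicate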;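 also: 100% = median untreated cell wells and 0% = median positive control drug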
Active calls of the source: *; ? = inconclusive; . = no result given.

SMILES	Jurkat tox 60K	Her2 expr inh	SK-BR-3 tox 24h
N#CC1=C2SCN(c3ccccc3)CN2C(=O)CC1c1cccs1 (stereo unspecified)	-3	-20*	92
N=c1sccn1CC(=O)Nc1cccc(Oc2ccccc2)c1	7	121	.
Oc1c(C(c2cccc(F)c2)N2CCN(Cc3ccccc3)CC2)sc2ncnn12 (stereo unspecified)	-6	77	.
C/C(N)=C(/C#N)C(=O)CSc1nnnn1-c1ccc(C)cc1C	30*	129	.
CCn1c(SCC(=O)Nc2nc(C)c(C(=O)OC)s2)nnc1C(C)C	-5	108	103
Cc1ccc(C2Nc3ccccc3C(=O)N2Cc2ccco2)cc1 (stereo unspecified)	6	84	115
Nc1c(C(=O)Nc2ccc3c(c2)OCCO3)nnn1CCc1ccccc1	80*	80	.
COc1ccc(-c2cc(C(F)(F)F)nc(SCC(=O)Nc3cc(C)on3)n2)cc1OC	0	184	78
COc1ccc(-n2nnnc2Sc2ccc(S(=O)(=O)N3CCOCC3)cn2)cc1	3	97	.
COC(=O)C1=C(N)Oc2cc(C)oc(=O)c2C1c1ccncc1 (stereo unspecified)	.	202	102
O=C(NCc1ccc2c(c1)OCO2)C1CCCN1C(=O)Nc1cccc(Cl)c1 (stereo unspecified)	-1	102	34*
Cc1ccc(N(CC(=O)NC2CC3CCC2C3)S(C)(=O)=O)cc1C (stereo unspecified)	.	-28*	90
CCOc1cc(N2CCOCC2)c(OCC)cc1NC(=O)c1cc(-c2ccco2)nc2ccccc12	.	23	44*
CCn1c(CNc2cccc(Cl)c2)nnc1SCc1ccccc1	3	113	37*
CC1CC(C)CN(S(=O)(=O)c2ccc(C(=O)Nc3nnc(-c4cccs4)o3)cc2)C1 (stereo unspecified)	44*	61	204
Cc1ccc(Cn2nnc3c(=O)n(Cc4cc(C)ccc4C)cnc32)cc1	-4	144	.
CC(=O)NC(CCS(C)(=O)=O)C(=O)N1CCc2ccccc21 (stereo unspecified)	2	71	65
COc1cccc(S(=O)(=O)Nc2ccc(C(=O)N3CCOCC3)cc2)c1	5	109	98
Oc1c(C(Nc2ccccn2)c2ccccn2)ccc2cccnc12 (stereo unspecified)	5	63	.
CC(=O)c1c(N2CCN(Cc3ccccc3)CC2)[nH]c(-c2ccccc2)nc1=S	38*	11	.
O=C(CCc1ccccc1)Nc1nnc(-c2cccs2)o1	12	101	.
COc1ccccc1CC(=O)Nc1ccc(O)cc1C(=O)O	3	95	93
O=C(c1ccco1)N1CCN(C(=O)N2c3ccccc3Sc3ccccc32)CC1	98*	37	93
c1ccc(Cc2nn3c(COc4ccccc4)nnc3s2)cc1	6	-21*	100
O=C(COC(=O)c1ccc[nH]c1=O)NCC1CCCO1 (stereo unspecified)	-4	111	.
SMILES	Jurkat tox 60K	Her2 expr inh	SK-BR-3 tox 24h
CC(=O)Nc1ccc(S(=O)(=O)n2cnc3cc(C)c(C)cc32)cc1	28*	109	66
O=c1ccc2c(o1)/C(=C/C=C(Cl)Cl)CCC2	6	114	.
CC(C)(C)NC(=O)CSc1ncnc2c1nnn2Cc1ccccc1Cl	12	4.8*	158
CCCCN(C)CCNC(=O)c1ccc2c(c1)NC(=O)C(N1CCCCC1)S2 (stereo unspecified)	10	86	75
CCOC(=O)C(C)Oc1cccc2c(=O)n(CC(=O)Nc3ccc4c(c3)OCCO4)ccc12 (stereo unspecified)	-3	69	.
CC1=NC(C(F)(F)F)(C(F)(F)F)C(C#N)=C(C)N1	0	104	101
Cc1nnc(SCC(=O)NCCN2C(=O)CSC2=O)s1	-5	47	.
CCCCOc1ccccc1NC(=O)c1ccco1	-7	79	.
COc1cccc(CNC(=O)c2cc3oc4ccccc4c3n2C)c1OC	29*	48	.
CCS(=O)(=O)NCC(c1cccnc1)N1CCN(c2ccccc2F)CC1 (stereo unspecified)	-9	76	94
CC(C)OCCCN1C(=O)c2[nH]nc(-c3ccccc3O)c2C1c1cccc(Cl)c1 (stereo unspecified)	8	7	92
CCc1ccc(CNc2ccc(O)cc2)cc1	38*	88	99
NC1C2CN(c3nc4c(cc3F)c(=O)c(C(=O)O)cn4-c3ccc(F)cc3F)CC12 (stereo unspecified)	20	75	101
COc1ccccc1NC(=O)CN1CCN(CC(=O)Nc2ccc3c(c2)OCCO3)CC1	-16	98	.
CC(C)Oc1ccccc1C1CC(=O)Nc2cc3c(cc21)OCCO3 (stereo unspecified)	98*	66	80
Cc1cc(C)cc(OCC(O)CN2C(=O)NC(C)(C)C2=O)c1 (stereo unspecified)	-3	102	.
CCN(CC)S(=O)(=O)c1cccc(C(=O)Nc2nc3cc4c(cc3s2)OCCO4)c1	36*	63	.
Cc1onc(-c2ccccc2)c1C(=O)n1nnc2ccccc21	-6	2.2*	.
CC(C)C[C@H](N)c1nnc(S(=O)(=O)Cc2cccc(F)c2)o1	-3	74	97
Cn1c(Cn2c(=O)sc3ccccc32)nnc1SCC(=O)N1CCOCC1	2	89	.
Cc1ccccc1NS(=O)(=O)c1ccc2[nH]cc(C(=O)N(C)Cc3ccco3)c(=O)c2c1	2	108	.
CCOC(=O)CSc1nnc(-c2ccco2)n1-c1ccccc1	-2	124	.
Cc1ccc(N(CC(=O)N2CC(=O)Nc3ccccc32)S(=O)(=O)c2ccc3c(c2)OCCO3)cc1	.	52	64
CC(CC(=O)O)CC(=O)Nc1ccccc1C(=O)O (stereo unspecified)	-3	98	103
Cc1cc(C(=O)CSc2nnnn2-c2ccc(O)cc2)c(C)n1Cc1ccc2c(c1)OCO2	1	180	.
SMILES	Jurkat tox 60K	Her2 expr inh	SK-BR-3 tox 24h
Cc1ccc2[nH]c(=O)c(CN(Cc3ccco3)C(=O)c3cccs3)cc2c1	-1	70	103
CCCn1c(-c2ccc(OC)cc2)nc2ccccc21	-1	95	80
COc1cccc(-c2cc(C(=O)Nc3cc(C)on3)no2)c1	-1	82	91
CCOC(=O)N1CCN(c2c(F)cc3[nH]c(=S)[nH]c3c2Br)CC1	85*	36	73
CC(=O)c1coc2ccc(OCC(=O)O)cc12	0	97	127
CCCC(=O)Nc1nc2ccc(OCC)cc2s1	-5	87	.
CC(=O)c1c(N)[nH]c(-c2ccccc2)nc1=S	6	100	97
CCOC(=O)CSc1ncnc2c1nnn2-c1ccc(F)cc1	-4	85	91
COC(=O)c1ccc(CSc2nc(C)nc3c2c(=O)n(C)c(=O)n3C)o1	-5	112	.
CC(C)Cc1nc2oc3c(N4CCN(C)CC4)ncnc3c2c2c1CCCC2	4	78	88
Cn1c(C(=O)N2CCN(c3ccc(Cl)cc3)CC2)cc2c(=O)n(C)c3ccccc3c21	-3	103	.
COc1ccc(CC(=O)Nc2c3c(nn2-c2cccc(C)c2C)CS(=O)C3)cc1OC (stereo unspecified)	-19	106	67
COC(=O)c1cc(C(=O)OC)cc(S(=O)(=O)Nc2ccc(Cl)c(N)c2)c1	-6	92	91
Oc1cccc2ccc(Nc3ccccn3)nc12	72*	-20*	.

Screening results (PubChem)
